From PubChem BioAssay AID488977 (Johns Hopkins Ion Channel Center, 2010) come the findings set out here.

Out of some 310,000 compounds screened, about 1,500 (0.48%) were called active.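 The calls were made as follows: active = initial fluorescence not abnormally high and integrated response B-score, plate-corrected, over 3 SD above library mean; inactive = the rest.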 Many of the other results were omitted from the sample, so actives are more common in it than they were.

The target in this assay is High affinity choline transporter 1 (Homo sapiens) (UniProt Q9GZV3). Nature of the assay: allosteric activators of human choline transporter – cell-based, membrane potential dye, choline EC20, primary screen (AID 488977). The conditions noted are these: CHT-expressing cells, at 10 µM, LV-AA mutant CHT in HEK293 cells; stronger effect = higher value.
Sequence of High affinity choline transporter 1 (Homo sapiens) (Q9GZV3 whole entry, looked up): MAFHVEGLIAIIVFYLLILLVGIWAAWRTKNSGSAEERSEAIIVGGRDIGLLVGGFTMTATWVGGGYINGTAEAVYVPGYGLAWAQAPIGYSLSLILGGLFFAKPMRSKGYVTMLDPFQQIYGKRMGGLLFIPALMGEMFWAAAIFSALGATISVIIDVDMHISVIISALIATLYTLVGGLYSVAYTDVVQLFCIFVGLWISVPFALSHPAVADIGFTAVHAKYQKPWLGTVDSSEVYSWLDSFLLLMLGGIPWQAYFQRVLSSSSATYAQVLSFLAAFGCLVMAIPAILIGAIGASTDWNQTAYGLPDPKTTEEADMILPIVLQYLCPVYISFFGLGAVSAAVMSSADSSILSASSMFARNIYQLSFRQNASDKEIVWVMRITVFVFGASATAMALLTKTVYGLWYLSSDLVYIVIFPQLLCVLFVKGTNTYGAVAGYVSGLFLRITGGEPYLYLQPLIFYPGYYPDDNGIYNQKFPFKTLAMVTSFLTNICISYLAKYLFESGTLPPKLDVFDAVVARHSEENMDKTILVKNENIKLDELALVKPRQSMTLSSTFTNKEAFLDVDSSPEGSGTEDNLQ
As for `CC(=O)Nc1ccc(C(=O)Nc2cccc(S(=O)(=O)NC3=NCCC3)c2)cc1`, the B-score result was “inactive”.
As for `Cc1cc(/C=N/NC(=O)CC2(C)OCCO2)c(C)n1-c1ccc(Cl)c(Cl)c1`, the B-score result is “inactive”.
With `CN(Cc1ccccc1F)C(=O)C(Cc1ccccc1)NC(=O)c1ccccc1` (stereo unspecified), the B-score entry was “inactive”.
For `O=C(NCCC1=CCCCC1)C1CCN(Cc2cnn(-c3ccccc3)c2-n2cccc2)CC1`, the B-score is 6.26 (active).
`Cc1nc(N=C(N)N)nc2c(C)cccc12`: the B-score is 7.11 (active).
Take `CN(C)C1=NC[C@H](Cc2ccccc2)N1CCc1ccc(F)cc1`: the B-score entry is “inactive”.
In the case of `Cc1cc(=O)oc2c(C)c(OC(C)C(=O)NC3CCN(Cc4ccccc4)CC3)ccc12` (stereo unspecified) it was 6.43 (active).
In the case of `CCN(CC)c1ccc(S(=O)(=O)N2CCCCC2)cc1NC(=O)C1=COCCO1` it was “inactive”; in that of `Cc1c(OC(C)C(=O)NCC2CCC(C(=O)O)CC2)ccc2c1oc(=O)c1ccccc12` (stereo unspecified), “inactive”; in that of `CCN(CC)CCn1c2c(c(SCC(=O)Nc3nc4ccccc4s3)nc1=O)CCCC2`, “inactive”.
For `N=c1c2c3c(sc2ncn1N)CCCCC3`, the B-score entry is “inactive”.
In the case of `CC1CCc2[nH]c3ccc(C(=O)N(C)CC(=O)Nc4cccc(F)c4)cc3c2C1` (stereo unspecified) it was “inactive”; in that of `O=[N+]([O-])c1ccc(N2CCNCC2)cc1NCc1cccnc1`, 6.95 (active).
In the case of `Cc1ccc(Cn2cc(C(=O)NN)c(=O)c3ccc(F)cc32)cc1` it was “inactive”; in that of `COc1cccc(OCCCN2CCCCCC2)c1`, “inactive”.
To `Cc1cc(Nc2ccc(Br)cc2)nc2ccccc12` belongs “inactive”; to `c1ccc(C2c3[nH]c4ccccc4c3CCN2Cc2cccn2-c2cccnc2)nc1` (stereo unspecified), “inactive”.
Turning to `CCS(=O)(=O)c1cc([N+](=O)[O-])c(Sc2ccccc2N)s1`, the B-score entry is “inactive”.
To `CCCCCCn1cc(C(=O)O)c(=O)c2cc(F)c(N3CCCCC3)cc21` belongs “inactive”; to `Cc1cc(NC(=O)Nc2ccccc2)n(-c2ccccc2)n1`, “inactive”; to `N=c1c2c3c(sc2nc2n1CCCCC2)CCCC3`, “inactive”.
On to `CCCCn1c(N)c(N(CCC(C)C)C(=O)c2ccc(COc3ccccc3)o2)c(=O)[nH]c1=O`, for which the B-score was 12.1 (active).
In the case of `Cc1ccc(-c2cc(=O)[nH]c(NCc3ccccc3)n2)cc1` it was “inactive”.
To `CC1=CC(C)(C)N(C(=O)CSc2nnc(-c3ccccc3)o2)c2ccc(C)cc21` belongs 9.98 (active); to `COC(=O)c1cc(OC)c(OC)cc1NC(=O)C1CCCO1` (stereo unspecified), “inactive”; to `COc1ccc(C2CC(c3ccc([N+](=O)[O-])cc3)=NN2C(C)=O)cc1` (stereo unspecified), “inactive”.
In the case of `Cn1cc[n+](C)c1COc1ccc(C=O)cc1` it was “inactive”; in that of `Cc1ccc(C(=O)c2ccc(N3CCN(C)CC3)c([N+](=O)[O-])c2)cc1`, 6.4 (active); in that of `CCCCOC(=O)Cn1c(=N)n(CCN(CC)CC)c2ccccc21`, “inactive”.
Take `CCCCCCCNC(=O)C1(CC2CC(c3cccc(Br)c3)=NO2)CCN(C(=O)c2cc(OCC)c(OCC)c(OCC)c2)CC1` (stereo unspecified): the B-score entry is “inactive”.
In the case of `CC(Sc1nc2ccccc2c(=O)n1Cc1ccco1)C(=O)c1ccccc1` (stereo unspecified) it was 7.82 (active); in that of `CCOC(=O)c1c(C)oc2cc(Sc3ccccc3)c(O)c(O)c12`, “inactive”.
In the case of `Cc1cccc(N2CCN(c3ccc(C(N)=O)cc3[N+](=O)[O-])CC2)c1C` it was “inactive”; in that of `CCN1/C(=C/C(=S)Nc2ccccc2)Sc2ccccc21`, “inactive”.
In the case of `CC(C)CC(COCc1ccc(Cl)cc1)N1CCN(C(=O)c2ccc(C(F)(F)F)cc2)CCC1=O` (stereo unspecified) it was 6.29 (active).
Regarding `COc1ccc(CCNc2cc(N3CCN(C(=O)c4ccccc4OC)CC3)ccc2[N+](=O)[O-])cc1OC`, the B-score entry was “inactive”.
To `CCOC(=O)CN(C)S(=O)(=O)c1ccc(-c2cc(C(=O)OC)sc2C(F)(F)F)cc1` belongs “inactive”; to `CCN1C(=O)[C@H]2[C@@H](c3ccc(SC4CCCCC4)c(OC)c3)N[C@@](Cc3ccccc3)(C(=O)OC)[C@H]2C1=O`, “inactive”.
As to `COc1ccc2nc(/N=C(\N)NC(=O)Nc3ccccc3)nc(C)c2c1`, the B-score result is “inactive”.
In the case of `OCCCNc1nc(-c2ccccc2)c2cc(Cl)ccc2n1` it was “inactive”; in that of `O=C(c1ccccc1)N1CCN(c2ccc([N+](=O)[O-])c(NCc3ccco3)c2)CC1`, “inactive”.
In the case of `Cc1cccc(C(=O)Nc2ccccc2N2CCN(c3ccc(F)cc3)CC2)c1` it was “inactive”.
In the case of `CCC1Nc2ncnc(N3CCN(c4ccccc4)CC3)c2N(Cc2ccc(Cl)cc2)C1=O` (stereo unspecified) it was “inactive”; in that of `Cc1ccc(C)c(OCCC(=O)Nc2cccc(S(=O)(=O)N3CCCC3)c2)c1`, “inactive”.
In the case of `CCN1CCN(c2ccc([N+](=O)[O-])cc2C(=O)c2ccc(Cl)cc2)CC1`, the B-score was 8.73 (active).
In the case of `COc1ccccc1N(C)S(=O)(=O)c1ccc(Cl)c(C(=O)Nc2ccncc2)c1` it was “inactive”; in that of `O=C(CCC(=O)c1cccs1)Nc1nc2ccccc2s1`, “inactive”; in that of `Cn1cccc1C(=O)NNC(=O)COc1ccc(Br)cc1`, “inactive”.
To `O=C(CSC1=NS(=O)(=O)c2cc(F)ccc2N1)Nc1ccccc1F` belongs “inactive”; to `O=C(COC(=O)C1CCN(S(=O)(=O)c2ccc3c(c2)OCCO3)CC1)Nc1ccccc1OC(F)F`, 6.95 (active).
To `CCN1C(=NCCc2cccnc2)N[C@@H](c2ccccc2)[C@H](C(=O)OC)[C@H]1C` belongs 6.5 (active); to `CSc1ccc(/C=N\NC(=O)CC(=O)NC(C)C)cc1`, “inactive”.
Turning to `COc1ccc(NC(=O)CN(C)C(=O)CC2CCCCC2)cc1`, the B-score entry was “inactive”.
In the case of `CC(=O)Oc1ccc(-c2nc3c(C)cccc3c(=O)o2)cc1` it was “inactive”; in that of `CCCCN(C1CCS(=O)(=O)C1)S(=O)(=O)c1ccc(C(C)C)cc1` (stereo unspecified), “inactive”; in that of `COc1cnn(-c2ccc([N+](=O)[O-])cc2)c(=O)c1Cl`, “inactive”.
To `Cc1cccc(N(Cc2ccccc2)C(=O)c2ccccc2F)c1` belongs “inactive”; to `Cc1cc(=O)oc2cc(OCCC[n+]3ccccc3)ccc12`, 8.55 (active); to `CCN(CC)CCn1c2c(c(SCC(=O)Nc3ccc(C(C)C)cc3)nc1=O)CCC2`, “inactive”.
Consider `CC(OC(=O)C1CC(=O)N(Cc2ccccc2)C1)C(=O)Nc1ccccc1[N+](=O)[O-]` (stereo unspecified), for which the B-score entry is “inactive”.
In the case of `COc1ccc(C(=O)NCc2cn3ccccc3n2)cc1` it was “inactive”.
Turning to `Cc1ccc(OCC(=O)Oc2ccccc2[N+](=O)[O-])cc1`, the B-score result was “inactive”.
In the case of `C1=C(CCNc2ncnc3c2cnn3-c2ccccc2)CCCC1` it was “inactive”; in that of `Brc1cnc2ccccc2c1N1CCCCC1`, “inactive”.
In the case of `COc1ccc(C(=O)CN(C(=O)c2ccc(Cl)cc2)N2C(=O)c3ccccc3C2=O)cc1` it was “inactive”.
To `O=C(Nc1ncccc1O)c1ccc(S(=O)(=O)N2CCCC2)cc1` belongs “inactive”; to `CN1C(C(=O)NCc2ccco2)CC2Cn3c(nc4ccccc43)C21` (stereo unspecified), “inactive”; to `CCOC(=O)c1cn(CC)c2cc(F)c(F)cc2c1=O`, 7.03 (active).
Regarding `CCOC(=O)c1cc2ccccc2n1CC(=O)c1ccccc1`, the B-score entry is “inactive”.
In the case of `COc1ccc(C(=O)NCC2CCCN2S(=O)(=O)c2cccs2)cc1OC` (stereo unspecified) it was “inactive”; in that of `CCn1c(C)cc(=O)cc1-c1ccc(Cl)cc1`, “inactive”; in that of `CCCCCC(=O)N1CCN(S(=O)(=O)c2ccc3c(c2)OCCCO3)CC1`, “inactive”.
To `Cn1c(=O)[nH]c(=O)c2c1nc(N1CCN(CCO)CC1)n2CCSc1nc2ccccc2s1` belongs 7.66 (active); to `O=C(Nc1ccc2nc3n(c(=O)c2c1)CCCC3)c1ccc(Cl)nc1`, “inactive”; to `Nc1nc(SCC(=O)NCCN2CCOCC2)nc2sc3c(c12)CCC3`, “inactive”.
To `Cc1ccccc1NC(=O)COc1cccc2c1CCNC2=O` belongs “inactive”; to `COc1ccc(CCNC(=O)C(=O)NCC2CCCN2S(=O)(=O)c2cccs2)cc1OC` (stereo unspecified), “inactive”; to `CCN1/C(=C/c2ccc3ccc(C)cc3[n+]2CC)Sc2ccccc21`, 7.76 (active).
`Cc1cc(C)c(S(=O)(=O)N2CCCC2CNC(=O)c2ccc3c(c2)OCO3)c(C)c1` (stereo unspecified): the B-score result is “inactive”.
In the case of `COc1cc2c(cc1O)C(SC)=NC(C)(C)C2` it was “inactive”; in that of `Cc1cc(OCC(=O)N(C)c2c(N)n(Cc3ccccc3)c(=O)[nH]c2=O)c(C(C)C)cc1Cl`, “inactive”.
In the case of `O=C(Nc1ccc(Cl)cn1)c1cnn2cccnc12` it was “inactive”; in that of `CCn1cc(C(=O)NCCO)c(=O)c2cc(F)c(N3CCN(C)CC3)cc21`, “inactive”.
In the case of `CN1CCN(C2Cc3ccc(Cl)cc3Sc3ccc(F)cc32)CC1` (stereo unspecified) it was “inactive”; in that of `Nc1scc[n+]1Cc1cccc2cccnc12`, 6.75 (active).
For the compound `O=C(NCCC1CCCCN1S(=O)(=O)c1ccc(Cl)cc1)C(=O)NCc1ccco1` (stereo unspecified), the B-score result was “inactive”.
To `CCCCCCCCn1c2c(c(=N)c3c1CCC3)CCCC2` belongs 12.2 (active); to `Cc1cccn2c(=O)c3cc(C(=O)NCCN4CCOCC4)c(=N)n(Cc4cccnc4)c3nc12`, “inactive”; to `O=C(NCC(c1ccco1)N1CCc2ccccc21)c1cccc(F)c1` (stereo unspecified), “inactive”.
To `CCCCN(CCCC)CC(O)Cn1c2ccccc2c(=O)c2ccccc21` (stereo unspecified) belongs 8.77 (active); to `CC(C)CC(CO)N1CCN(C(=O)c2ccc(Cl)cc2Cl)CCC1=O` (stereo unspecified), “inactive”.
To `O=C(Nc1ccccc1N1CCCCC1)c1cccc(F)c1` belongs “inactive”; to `O=S(=O)(NCCCc1ccccc1)c1ccc(Br)cc1`, “inactive”; to `Cc1ccc(/C=C2\CCn3c2nc2cc(C(=O)O)ccc2c3=O)c(C)c1`, “inactive”.
On to `O=C1c2ccccc2C(=O)c2c1cccc2N1CCN(CCO)CC1`, for which the B-score is 8.6 (active).
In the case of `COc1ccc(NC(=O)CN(C)C(=O)c2cccc(S(=O)(=O)N3CCN(c4ccccc4)CC3)c2)cc1` it was “inactive”; in that of `CCOC(=O)C1CCN(c2ccc(C(=O)O)cc2[N+](=O)[O-])CC1`, “inactive”; in that of `O=Cc1ccc(OCc2cn3ccccc3n2)cc1`, 7.07 (active).
In the case of `CC1=CC(C)(C)N(C(=O)CSc2nccn2C)c2cc(C)ccc21`, the B-score entry was “inactive”.
In the case of `CC1(C)Cc2c(sc3nc4n(c(=N)c23)CCCCC4)CO1`, the B-score was 7.43 (active).
In the case of `COc1ccc(S(=O)(=O)N2CCCCC2)cc1NC(=O)C1CC(=O)N(c2ccc3c(c2)OCCO3)C1` (stereo unspecified) it was “inactive”.
